# The panel holds about 83,000 compounds, 20% with a hit somewhere; the sample as a whole holds those more often.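 In brief: 96-well plates, 48 h treatment, single concentration, percent growth endpoint.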 A number with no mark means an inactive call. Calls of active or inactive are those of the source. Rule for the calls: active = growth percent below 10; inactive = the rest.
# Tested on: KM12 colon
# Test: NCI-60 one-dose screen, 48 h (100 = growth as untreated, 0 = no growth, -100 = all killed)
# Details: 10 µM unless noted
row,SMILES,growth
1,Cc1ncc(C(=O)Nc2ccc(CN3CCN(C)CC3)c(C(F)(F)F)c2)cc1C#Cc1cnc(N)c2ncccc12,7.51% (active)
2,COc1ccc(C(=O)N2c3ccccc3Sc3ccccc32)c(C(F)(F)F)c1,18%
3,Cc1ccc(Cl)cc1NC(=O)c1sc2nc3c(cc2c1N)C(=O)CCC3,37%
4,Oc1c(CN2CCCC2)cc(CSCc2ccccc2)c2cccnc12,20.1%
5,CCOC(=O)CC1CSC(Nc2ccccc2)=N1 (stereo not given),99%
6,C#CCNC(=O)[C@]1(C)CCC[C@@]2(C)[C@H]1CC=C1C=C(C(C)C)CC[C@@H]12,100%
7,CCCCNC(=O)Oc1ccc(/C(=C(/C)Cc2ccc(OC)cc2)c2ccc(OCCN3CCCCC3)cc2)cc1,73.6%
8,COc1cccc(/C=C/C(=O)c2cc3c(N)c(C(=O)Nc4cccc5ccccc45)sc3nc2C)c1,11%
9,COc1cc2c(cc1OCCCCN1CCN(C(=S)SCCC(C#N)(c3ccccc3)c3ccccc3)CC1)N=C[C@@H]1CCCN1C2=O,-60.9% (active)
10,CN1C(=O)/C(=C/c2ccc(C(=O)Nc3ncc(Cc4cccc(Cl)c4)s3)cc2)SC1=S,33.5%
11,Cc1ccc(C(=O)c2ccc(CC(=O)NN3C(=O)c4ccccc4C3=O)n2C)cc1,102%
12,Cn1c(=O)c2[nH]c(SCC(=O)Nc3ccc(C(=O)/C=C/c4ccccc4Cl)cc3)nc2n(C)c1=O,97.9%
13,Nc1[nH]c(=S)nc2oc(-c3ccccc3)c(-c3ccccc3)c12,98.9%
14,O=S(=O)(Oc1ccc(Br)cc1)c1ccc(Cl)cc1,99.3%
15,COC(=O)N1CC(Oc2ccccn2)C2CC1c1ccccc1O2 (stereo not given),107%
16,COc1ccc(/C(C)=C(\c2ccc(Cl)cc2)c2ccc(OCCN3CCCCC3)cc2)cc1,25.7%
17,Cc1ccc2nc(-c3ccc(C(=O)NNC(=S)Nc4ccccc4)cc3)[nH]c2c1,94.8%
18,O=S(=O)(NCCCNc1nccc(-c2c(-c3cccc(F)c3)nc3occn23)n1)c1ccc(F)cc1,40.4%
19,Cc1nc2sc(C(=O)Nc3cccc(Br)c3C)c(N)c2cc1C(O)c1ccccc1 (stereo not given),5.99% (active)
20,CC1(C)N=C(N)N=C(N)N1c1ccc(CCCCc2ccccc2)c(Cl)c1,-79.7% (active)

row,SMILES,growth
1,CCCCNC(=O)c1cc([N+](=O)[O-])cc(C2CCCCC2)c1O,39.5%
2,O=C(CCCCCNC(=O)c1cc(=O)c(O)co1)Nc1ccccc1,100%
3,CCOC(=O)c1c(C)nc2ccccc2c1/C=C/c1ccccc1,71.8%
4,COc1cccc(-c2cc(-c3cccc(Cl)c3)c(C#N)c(=O)[nH]2)c1,57.5%
5,CN(CCCNC(=O)CCOCCOCCOCCNC(=O)Cc1ccc2ccc3cccc4ccc1c2c34)CCCNc1cc(-c2ccc3ccccc3c2)nc2ccccc12,-86.6% (active)
6,Cc1ccc2nc(/C(C#N)=C(/CCCO)NC(Cc3ccccc3)C(=O)OCc3ccccc3)[nH]c(=O)c2c1 (stereo not given),109%
7,NS(=O)(=O)c1ccc(-c2cc(-c3nnc(SCC(=O)Nc4ccc(C(=O)/C=C/c5ccc(Cl)cc5)cc4)n3-c3ccccc3)c3ccccc3n2)cc1,92.1%
8,COC(=O)c1cc(Br)ccc1O,126%
9,COc1ccc(-c2cc(-c3ccccc3)nc(N3CCN(CCNc4ccnc5cc(Cl)ccc45)CC3)n2)cc1,-26.9% (active)
10,CCCCNC(=O)Oc1ccc(/C(=C(/C)Cc2ccc(OC)cc2)c2ccc(OCCN3CCCCCC3)cc2)cc1,60.6%
11,O=C(N=Nc1c(O)[nH]c2ccccc12)Nc1ccc(F)cc1,85.5%
12,O=[N+]([O-])c1ccc(-c2cn3nc(-c4c[nH]c5ccccc45)sc3n2)cc1,83.2%
13,CN(C)c1ccc(/C=C(\C#N)c2cc3ccccc3[nH]2)cc1,24.9%
14,CC(=O)/C(=C/c1ccc([N+](=O)[O-])cc1)C(=O)c1ccccc1,58.9%
15,CCOC(=O)c1nn(CC(O)c2ccccc2)c(NC(=O)Nc2cccc(F)c2)c1C (stereo not given),104%
16,CO[C@H](C(=O)[C@@H](O)[C@@H](C)O)[C@@H]1Cc2cc3cc(O[C@H]4C[C@@H](O[C@H]5C[C@@H](O)[C@H](O)C(C)O5)[C@H](O)C(C)(O)O4)cc(O)c3c(O)c2C(=O)[C@H]1O[C@H]1C[C@@H](O[C@H]2C[C@@H](O[C@H]3C[C@@H](OC)[C@H](O)C(C)O3)[C@@H](O)C(C)O2)[C@H](O)C(C)O1 (stereo not given in full),14.9%
17,CCN(CC)CCCN1C(=O)c2c(c(C)c3c(oc4ccc(O)cc43)c2C)C1=O,70.7%
18,O=C(Nc1ccccc1N1CCCC1=O)c1oc2ccc(F)cc2c1-c1cnn(-c2ccccc2)c1,47.4% [50 µM]
19,O=C(C1CCCCC1)[C@@H]1[C@]2(C(=O)NC3CCCCC32)[C@@H]2CCCN2[C@@]12C(=O)NC1CCC(Cl)CC12 (stereo not given in full),-86% [100 µM] (active)
20,C=C(C)[C@@H]1CC[C@]2(COC(C)=O)CC[C@]3(C)[C@H](CC[C@@H]4[C@@]5(C)CCCN(C(C)=O)C(C)(C)[C@@H]5CC[C@]43C)[C@@H]12,5.81% (active)

# Reference: PubChem BioAssay (NCI)
